ALDH1A1 inh: inhibitors of human aldehyde dehydrogenase 1A1; Potency, µM (doses to about 75.3 µM), most hits filed as inhibitors; hit rate 7.3% among 220,000; Purified ALDH1A1, NADH fluorescence, propionaldehyde substrate; P00352; AID 1030
Target sequence (P00352 whole entry, looked up): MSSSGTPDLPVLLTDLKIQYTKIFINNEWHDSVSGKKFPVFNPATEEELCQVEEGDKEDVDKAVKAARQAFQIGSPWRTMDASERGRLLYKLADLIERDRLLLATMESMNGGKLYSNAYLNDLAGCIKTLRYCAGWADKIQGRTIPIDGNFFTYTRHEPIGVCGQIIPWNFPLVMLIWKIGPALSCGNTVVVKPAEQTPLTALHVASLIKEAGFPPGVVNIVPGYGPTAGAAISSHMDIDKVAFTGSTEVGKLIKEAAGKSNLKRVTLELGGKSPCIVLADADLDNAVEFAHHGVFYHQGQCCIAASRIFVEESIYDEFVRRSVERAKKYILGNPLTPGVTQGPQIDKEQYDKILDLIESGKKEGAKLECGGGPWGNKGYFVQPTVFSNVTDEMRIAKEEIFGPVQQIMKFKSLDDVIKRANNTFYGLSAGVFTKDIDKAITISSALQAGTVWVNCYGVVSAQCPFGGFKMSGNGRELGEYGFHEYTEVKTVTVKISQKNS
LMNA splice mod: LMNA splicing modulation; Potency, µM (titrated, usually from 46.1 µM), actives largely listed as inhibitors; AID 1487; HeLa LMNA splicing GFP/RFP minigene ratio, 48 h; hit rate 0.01% among 200,000; active means well fitted inhibition curve with a large enough effect in the signal ratio, with a control signal flat, not every such curve was filed as active; inconclusive means small, poorly fitted or top-dose-only effect, or effect the other way, or a change in a side signal; the % refers to the signal ratio
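Read-out is the ratio of GFP to DsRed2 object intensity, acquired by 488 nm laser-scanning cytometry on HeLa lamin A-EGFP minigene reporter cells. Compound incubation 48 hrs at 37 °C in Opti-MEM with 2% FBS; DMSO 0.5% final.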
HPGD block: inhibitors of human 15-hydroxyprostaglandin dehydrogenase (HPGD); P15428; purified HPGD, NADH fluorescence kinetic, PGE2 substrate; Potency, µM, hits mostly inhibitors; hit rate 4.3% among 150,000; AID 894
Target sequence (P15428 whole entry, looked up): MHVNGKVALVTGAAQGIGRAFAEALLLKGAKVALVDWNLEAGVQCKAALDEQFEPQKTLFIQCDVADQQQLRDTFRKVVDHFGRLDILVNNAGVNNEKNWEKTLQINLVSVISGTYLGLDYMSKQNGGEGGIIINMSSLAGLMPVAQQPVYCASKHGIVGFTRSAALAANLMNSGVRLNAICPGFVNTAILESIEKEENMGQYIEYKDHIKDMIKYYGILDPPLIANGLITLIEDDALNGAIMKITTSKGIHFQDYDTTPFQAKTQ
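NADH formation kinetics: reaction with 30 uM PGE2 and 1 mM NAD+ (final), 20 nM enzyme, Tris-HCl pH 8 with Tween 20, after 15 min compound preincubation at room temperature. Fluorescence change, last versus first of five reads.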
KinaseGlo FLuc: counter-screen: inhibitors of Kinase-Glo firefly luciferase. Kinase-Glo luciferase, ATP luminescence, 8 min. Q27757. hit rate 0.28% among 200,000. Potency, µM (highest dose often 38.3 µM), actives largely listed as inhibitors. AID 1379; active means well fitted inhibition curve with a large enough effect; inconclusive means small, poorly fitted or top-dose-only effect; further: nearly all actives have a fitted effect of over 60% in size
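Substrate mix (final 50 mM imidazole pH 7.2, 50 mM KCl, 7 mM MgCl2, 10 uM ATP, 0.01% Tween 20, 0.05% BSA) plus pin-tool compound, then Kinase-Glo detection mix; 8 min ambient, luminescence read.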
IMPase cell inh: membrane-permeable compound that blocks inositol monophosphatase | P97697 | CHO-M1 cells, IP1 accumulation, HTRF TR-FRET ratio | inhibition (IP1 accumulation), % at 46.1 µM | 120,000 tested, under 10 active; active means well fitted curve in the direction sought with a large enough effect in the signal ratio, not every such curve was filed as active; inconclusive means small, poorly fitted or top-dose-only effect, or a change in a side signal; inactive means no such curve, though single readings can be large or run the other way; the % refers to the signal ratio;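 further: cells stimulated with carbachol in lithium chloride buffer; higher means more IMPase inhibition seen as more IP1 and lower FRET ratio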
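CHO-M1 cells (CHO stably expressing M1 receptor), compound up to 46 uM final, stimulated with carbachol (50 uM as added) in buffer with 50mM LiCl, pH 7.4, 30 min at 37C. Cytosolic IP1 read by TR-FRET; AC50 from Hill fits.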
PNC inhibitor: inhibitors of perinucleolar compartment assembly. PC3M PTB-GFP, PNC prevalence imaging, 16 h; active compounds read low. activity change (PNC), negative = inhibition, % at 10 µM. hit rate 3.1% among 140,000. AID 2417;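 active means readout at or below -70, meaning at least 70% loss of cells showing the perinucleolar compartment, a nuclear body marking cancer cells; inconclusive means readout between -30 and a set limit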
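Read-out is percentage of cells bearing a perinucleolar compartment, from automated 20x imaging of fixed, Hoechst-stained PC3M PTB-GFP cells. Cells were seeded 4 h, then exposed 16 h to compound (23 nl of library stock) in duplicate plates.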
Numbers stand for hits; [ ] = remark or other dose. Rows were chosen to be rich in hits. Some 10% of all compounds tested hit in one or more screens of this group. Unless noted, the call rests on the fitted dose curve; in most records, active means well fitted inhibition curve with a large enough effect (not every such curve was filed as active); inconclusive means small, poorly fitted or top-dose-only effect, or another doubt; inactive means no such curve, though single readings can be large or run the other way.

How did COc1cc(C(c2sc3nc(C)nn3c2O)N2CC(C)OC(C)C2)cc(OC)c1OC (stereo not given) do in these assays?
ALDH1A1 inh: inactive; LMNA splice mod: inactive; HPGD block: inactive; KinaseGlo FLuc: inactive; IMPase cell inh: inactive; PNC inhibitor: inactive

How did Cc1nn(C)c(=O)n1-c1ccccc1 do in these assays?
ALDH1A1 inh: inactive; LMNA splice mod: inactive; KinaseGlo FLuc: inactive

How did N#CC1=C(N)Oc2n[nH]c(-c3ccncc3)c2C1c1ccsc1 (stereo not given) do in these assays?
ALDH1A1 inh: inactive; LMNA splice mod: inactive; HPGD block: 22µM; KinaseGlo FLuc: inactive; IMPase cell inh: inactive[1.84 µM]; PNC inhibitor: inconclusive

Results for CC(C)=C1C2CCC1C1C(=O)N(c3ccc4c(c3)OCO4)C(=O)C21 (stereo not given) ?
ALDH1A1 inh: inactive; LMNA splice mod: inactive; HPGD block: inactive; KinaseGlo FLuc: inactive; PNC inhibitor: inactive

How did O=C(COc1ccc([N+](=O)[O-])cc1)Nc1nc2c(s1)CCCC2 do in these assays?
LMNA splice mod: inactive

Results for Cc1ccc(S(=O)(=O)Cc2ccc(C(=O)N3CCN(Cc4ccccc4)CC3)o2)cc1 ?
ALDH1A1 inh: 8.9µM; LMNA splice mod: inactive; HPGD block: inactive; KinaseGlo FLuc: inactive; IMPase cell inh: inactive; PNC inhibitor: inconclusive

What do the screens show for `COC(=O)CC1c2ccccc2C(Cc2ccc(OC)cc2)C(C)N1C(=O)OC` (stereo not given)?
ALDH1A1 inh: inactive[13.5 µM]; LMNA splice mod: inactive[9.22 µM]; HPGD block: inactive; KinaseGlo FLuc: inactive[7.66 µM]

What do the screens show for `O=C(N/N=C/c1ccc(N2CCOCC2)s1)c1ccccc1Br`?
ALDH1A1 inh: 14µM; LMNA splice mod: inconclusive; KinaseGlo FLuc: inactive

How did COc1ccc(CN2C3CCCC2CC(NC(=O)Nc2ccccc2C)C3)cc1 (stereo not given) do in these assays?
ALDH1A1 inh: inactive; LMNA splice mod: inactive; HPGD block: inactive; KinaseGlo FLuc: inactive; IMPase cell inh: inactive; PNC inhibitor: -100

How did O=C1C2C3C=CC(CC3)C2C(=O)N1/N=C/c1ccc(O)cc1 (stereo not given) do in these assays?
ALDH1A1 inh: inconclusive; LMNA splice mod: inactive; HPGD block: 28.2µM; KinaseGlo FLuc: inactive; IMPase cell inh: inactive; PNC inhibitor: inactive

What do the screens show for `CCCc1[nH]nc2c1C(/C(C)=C/c1ccccc1)C(C#N)=C(N)O2` (stereo not given)?
ALDH1A1 inh: 14µM; LMNA splice mod: inconclusive; HPGD block: inactive; KinaseGlo FLuc: inactive; IMPase cell inh: inactive; PNC inhibitor: inconclusive

Results for O=C(CCc1ccccc1)N1CCN(CCO)CC1 ?
ALDH1A1 inh: inactive; LMNA splice mod: inactive; HPGD block: inactive; KinaseGlo FLuc: inactive; IMPase cell inh: inactive; PNC inhibitor: -89.1

Results for O=C(O)c1ccccc1C(=O)c1ccc(Oc2ccccc2)cc1 ?
ALDH1A1 inh: inactive; LMNA splice mod: inactive; HPGD block: inactive; KinaseGlo FLuc: inactive; PNC inhibitor: -85.0

Results for C/C(CCN1CCc2nc(-c3ccccc3)c(-c3ccccc3)cc2C1)=N\OC[C@@H](O)COCc1ccco1 ?
ALDH1A1 inh: inactive[13.5 µM]

How did CCOC(=O)c1c(CC(C)C)csc1NC(=O)CCl do in these assays?
ALDH1A1 inh: 8.91µM; LMNA splice mod: inactive; HPGD block: inactive; KinaseGlo FLuc: inactive; IMPase cell inh: inactive; PNC inhibitor: inactive

How did Cc1cc(C)c(-c2c(O)c3cccc4c3n(c2=O)CCC4)c(C)c1 do in these assays?
ALDH1A1 inh: inactive; LMNA splice mod: inactive; HPGD block: inconclusive; KinaseGlo FLuc: inactive; IMPase cell inh: inactive; PNC inhibitor: -100

What do the screens show for `Cc1nn(C2CCCCC2)c(N)c1-c1ccccc1`?
ALDH1A1 inh: inactive; LMNA splice mod: inactive; HPGD block: 11.2µM; KinaseGlo FLuc: inactive; IMPase cell inh: inactive; PNC inhibitor: inactive

How did Cc1ccccc1CN1CCCN(CC(=O)Nc2c(C)cccc2C)S1(=O)=O do in these assays?
LMNA splice mod: inactive

What do the screens show for `CN(C)S(=O)(=O)c1cccc(C(=O)NCC2CCCO2)c1` (stereo not given)?
ALDH1A1 inh: inactive; LMNA splice mod: inactive; HPGD block: inactive; KinaseGlo FLuc: inactive; IMPase cell inh: inactive; PNC inhibitor: inactive

What do the screens show for `CC1(C)CC(=O)C(C=Nc2ccc(Cl)cn2)=C(O)C1`?
ALDH1A1 inh: inactive; LMNA splice mod: inactive; HPGD block: inactive; KinaseGlo FLuc: inactive; IMPase cell inh: inactive; PNC inhibitor: inactive

How did Cc1ccc(S(=O)(=O)/N=C(/Nc2ccc3[nH]c(=O)[nH]c3c2)c2ccc(F)cc2)cc1 do in these assays?
ALDH1A1 inh: 8.9µM; LMNA splice mod: inconclusive; KinaseGlo FLuc: inactive

Results for CCCOc1ccc(OCCSc2nnc(N)s2)cc1 ?
ALDH1A1 inh: inactive; LMNA splice mod: inconclusive; HPGD block: 5µM; KinaseGlo FLuc: inactive; IMPase cell inh: inactive; PNC inhibitor: inactive

How did O=S(=O)(c1ccccc1)N1C2CCC1CC(O)(c1cccnc1)C2 (stereo not given) do in these assays?
ALDH1A1 inh: 13µM; LMNA splice mod: inactive; HPGD block: inactive; KinaseGlo FLuc: inactive; IMPase cell inh: inactive; PNC inhibitor: inactive

How did CCCCNc1nc2c(c(=O)n(Cc3ccc(Cl)c(Cl)c3)c(=O)n2C)n1C do in these assays?
IMPase cell inh: inactive

How did CCc1cccc(C)c1NC(=O)CSc1nnc(N)s1 do in these assays?
IMPase cell inh: inactive

What do the screens show for `CCCCNS(=O)(=O)c1cccc(S(=O)(=O)N2CCCC2)c1`?
ALDH1A1 inh: 14µM; LMNA splice mod: inactive; HPGD block: inactive; KinaseGlo FLuc: inactive; IMPase cell inh: inactive; PNC inhibitor: inactive

Results for Cc1nc2cnc(Oc3ccccc3)nc2n(Cc2cccs2)c1=O ?
ALDH1A1 inh: inconclusive; LMNA splice mod: inactive

What do the screens show for `CCC/C=C(\CCC)C(NS(=O)(=O)c1ccc(-c2ccccc2)cc1)c1ccc(C(=O)OC)cc1` (stereo not given)?
ALDH1A1 inh: inactive; HPGD block: inactive; KinaseGlo FLuc: inactive

Results for C=CCN(CC=C)C(=O)C1CC(=O)N(c2ccc(Br)cc2)C1 (stereo not given) ?
ALDH1A1 inh: inactive; LMNA splice mod: inconclusive; HPGD block: inactive; KinaseGlo FLuc: inactive; IMPase cell inh: inactive; PNC inhibitor: inactive

How did Cc1csc(NC(=O)c2nc(-c3ccccc3)n(-c3ccccc3)n2)n1 do in these assays?
ALDH1A1 inh: 14µM; LMNA splice mod: inconclusive; HPGD block: inactive; KinaseGlo FLuc: inactive; IMPase cell inh: inactive; PNC inhibitor: inactive

What do the screens show for `Cn1nc(C(F)(F)F)c(C(=O)Nc2ccc(C(F)(F)F)cc2)c1Cl`?
ALDH1A1 inh: inactive; LMNA splice mod: inactive; HPGD block: inactive; KinaseGlo FLuc: inactive; IMPase cell inh: inactive; PNC inhibitor: inactive

What do the screens show for `CCOCCCNC(=S)Nc1ccc2nc3n(c(=O)c2c1)CCCCC3`?
ALDH1A1 inh: inactive; LMNA splice mod: inactive[9.22 µM]; KinaseGlo FLuc: inactive

Results for CS(=O)(=O)N1CCN(c2ccccc2NC(=O)CSc2nnc(-c3ccco3)o2)CC1 ?
ALDH1A1 inh: 12.6µM; LMNA splice mod: inactive; HPGD block: inactive; KinaseGlo FLuc: inactive; PNC inhibitor: inactive

How did O=C(c1ccco1)N1CCC2(CCN(Cc3ccncc3)CC2)CC1 do in these assays?
ALDH1A1 inh: inconclusive; HPGD block: inactive; KinaseGlo FLuc: inactive

What do the screens show for `Cc1cc(C(F)(F)F)nc(SCC(=O)NC2CC3CCC2C3)n1` (stereo not given)?
ALDH1A1 inh: inactive; LMNA splice mod: inactive; HPGD block: 20µM; KinaseGlo FLuc: inactive; IMPase cell inh: inactive; PNC inhibitor: inactive
